Test results reported in PubChem BioAssay AID629 (Emory University Molecular Libraries Screening Center, 2007).
The whole screen tested about 86,000 compounds, of which about 1,400 (1.6%) were called active. No stated cut-off is given here; in the data, active means inhibition above about 50%; inactive means the rest. The full list was thinned out, with actives kept by preference.

Target: Estrogen receptor (Homo sapiens) (UniProt P03372)
Test: ERα–SRC-1 coactivator interaction inhibitors, primary screen, biochemical, TR-FRET, ERα LBD, estradiol-bound (AID 629);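 further: 0% = receptor plus peptide control and 100% = peptide only without receptor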
Conditions: TR-FRET ER-alpha LBD / SRC-1 peptide, at 25.6 µM, hits give high values

Sequence of Estrogen receptor (Homo sapiens) (P03372 whole entry, looked up, the tested form may be a part): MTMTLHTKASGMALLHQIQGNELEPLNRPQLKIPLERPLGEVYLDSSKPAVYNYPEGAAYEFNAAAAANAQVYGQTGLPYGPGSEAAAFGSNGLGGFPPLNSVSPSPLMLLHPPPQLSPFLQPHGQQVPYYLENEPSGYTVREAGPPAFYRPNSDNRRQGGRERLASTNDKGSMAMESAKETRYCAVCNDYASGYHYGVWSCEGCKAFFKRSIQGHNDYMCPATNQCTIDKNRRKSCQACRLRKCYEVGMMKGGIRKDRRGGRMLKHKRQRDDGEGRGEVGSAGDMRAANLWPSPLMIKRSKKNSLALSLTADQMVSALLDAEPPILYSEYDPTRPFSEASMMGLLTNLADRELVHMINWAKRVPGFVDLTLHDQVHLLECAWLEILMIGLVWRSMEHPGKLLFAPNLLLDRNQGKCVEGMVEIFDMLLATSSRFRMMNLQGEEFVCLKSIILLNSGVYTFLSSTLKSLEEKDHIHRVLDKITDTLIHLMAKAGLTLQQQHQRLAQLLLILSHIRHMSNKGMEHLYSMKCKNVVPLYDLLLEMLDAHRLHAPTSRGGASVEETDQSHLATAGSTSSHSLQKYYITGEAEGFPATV

inhibition, active:
O=C(COC(=O)CCC(=O)c1cccs1)NCc1ccco1 71.3%
CSc1ccc(S(=O)(=O)Nc2cccc(F)c2)cc1 61.3%
Cn1c(=NC(=O)c2cnccn2)sc2ccccc21 56.8% [fluorescence artefact?]
Cc1nc2c(c(=O)n1Cc1ccco1)c1nc3ccccc3nc1n2Cc1ccccc1 79.5%
COc1ccc(CCn2c(=N)c(C(=O)NCc3ccco3)cc3c(=O)n4cccc(C)c4nc32)cc1 65.7% [fluorescence artefact?]
CN1CCc2c(sc3c2c(NCc2ccco2)nc2nnnn23)C1 84.9% [fluorescence artefact?]
COc1ccc(Cl)cc1NC(=O)c1oc(C)nc1C 53.9%
COc1ccc(CN2CCn3ncc(C(=O)Nc4ccc(Cl)cc4Cl)c3C2=O)cc1 54.9% [fluorescence artefact?]
N#Cc1c(NC(=O)CSc2nc3ccccc3c(=O)n2Cc2ccco2)sc2c1CCCC2 61.9% [fluorescence artefact?]
c1ccc(-c2cc(-c3nnc4sc(-c5ccccn5)nn34)[nH]n2)cc1 54.2% [fluorescence artefact?]
COc1cc(OC)c(C(=O)Nc2ccc(N(C)C)cc2)cc1OC 63.9% [fluorescence artefact?]
COc1ccc2[nH]c(=O)c(-c3noc(-c4ccc(F)cc4)n3)cc2c1 72.5% [fluorescence artefact?]
COc1ccc(C)cc1-n1nnnc1SCC(=O)c1cc(C)n(Cc2ccco2)c1C 56% [fluorescence artefact?]
Cc1ccc(Nc2nc(CSc3nnnn3-c3ccccc3)cc(=O)[nH]2)cc1 66.8% [fluorescence artefact?]
COc1ccc(N2CCN(C(=O)CSc3nc4cc(OC)c(OC)cc4cc3C#N)CC2)cc1 51.1% [fluorescence artefact?]
Oc1c(C(c2ccccn2)N2CCOCC2)ccc2cccnc12 (stereo unspecified) 70% [fluorescence artefact?]
COc1ccc(-n2c(SCC(=O)Nc3sc4c(c3C#N)CCCC4)nnc2-c2ccc(O)cc2)cc1 78.5% [fluorescence artefact?]
CCOc1cc(NC(=O)c2ccco2)c(OCC)cc1NC(=O)COc1ccccc1 77.7% [fluorescence artefact?]

inhibition, inactive:
O=C(CSc1nnc(-c2cccnc2)n1CCc1ccccc1)NCc1ccccc1 -17.8%
NC(=O)C1(N2CCCCC2)CCN(C2CC(=O)N(Cc3ccc(N4CCCC4=O)cc3)C2=O)CC1 (stereo unspecified) -9.78%
CCn1c(=O)c(=O)n(CC)c2cc(S(=O)(=O)N3CCc4ccccc43)ccc21 -5.41%
Cn1c(=NC(=O)CSCC(=O)N2CCCCC2)sc2ccccc21 -2.22%
COc1ccc(OC)c(-n2nnnc2SCC(=O)Nc2cc(C)ccc2OC)c1 4.13%
CCCNC(=O)CN(Cc1ccccc1F)S(=O)(=O)c1ccc(C)cc1 5.89%
O=C(CCn1c(SCC(=O)c2ccccc2)nc2ccccc2c1=O)NCc1ccc(F)cc1 47.2%
CCC(c1nnnn1C(C)(C)C)N(Cc1cc2cccc(C)c2n2nnnc12)C1CCCC1 (stereo unspecified) -3.95%
COc1cc(OC)c(C(=O)NC2CCCCCC2)cc1OC -10.8%
CCC(C)n1[nH]c(=O)c2c(C)cc(C)nc21 (stereo unspecified) -1.94%
CC(=O)Nc1cccc(Oc2cc(C#N)c(C#N)cc2N2CCOCC2)c1 8.98%
Cn1c(=NC(=O)CSCC(=O)N2CCOCC2)sc2ccccc21 -10.2%
CCCC1(C(=O)OCC)NC(c2ccc(N(C)C)cc2)C2C(=O)N(c3ccc4c(c3)OCCO4)C(=O)C21 (stereo unspecified) -19%
Cc1nn(C)cc1CNC(=O)Nc1ccc(Cl)cc1 5.21%
COc1ccc(-c2nnc(SCC(=O)c3ccc4c(c3)OCCO4)o2)cc1 22.7%
Cc1nnc(SC(C)C(=O)Nc2ccc(S(=O)(=O)NC3CCCCC3)cc2)s1 (stereo unspecified) 21.6%
O=C(Nc1nc(-c2ccncc2)cs1)C1COc2ccccc2O1 (stereo unspecified) 1.84%
Cc1ccnc(N2C(=O)c3ccccc3C2Nc2ccc3c(c2)OCCO3)c1 (stereo unspecified) 1.59%
O=C(Nc1ccc(Oc2ccccc2)cc1)c1ccco1 0.33%
COc1ccc(Cl)cc1C(=O)Nc1ccc(N(C)C(C)=O)cc1 9.29%
CN(Cc1ccccc1)C(=O)COc1ccccc1 21%
CCOC(=O)N1CCN(C(=O)c2n[nH]c(=O)c3ccccc23)CC1 -4.02%
COCCNS(=O)(=O)c1cc(Br)ccc1OC 3.01%
O=C(Nc1ccc2c(c1)OCCO2)c1ccncc1 -22.6%
COc1ccc(-c2nnc(SCc3cccnc3)o2)cc1 -6.1%
CN(c1ccc(C(=O)NCc2ccccn2)cc1)S(C)(=O)=O -0.26%
CCOC(=O)C1=C(C)NC(SC)=NC1c1ccccc1 (stereo unspecified) -2.42%
COC(=O)c1ccccc1NC(=O)CN(Cc1ccc(Cl)cc1)S(C)(=O)=O 5.73%
C=CCc1ccc(OCCOc2cccc(/C=N/n3cnnc3)c2)c(OC)c1 -8.6%
CCOc1ccc2c(c1)C(c1ccc(C)cc1)=NNC(c1ccc(C)cc1)=N2 -14.6%
Clc1ccc(COn2c(-c3ccc(Cl)cc3Cl)nc3ncccc32)cc1 27.7%
COCCCn1c2nc3ccccc3nc2c2c(=O)n(Cc3ccc(Cl)cc3)c(C)nc21 22.2%
Cc1cc(C)nc(N2CCN(c3ncnc4c3oc3ccccc34)CC2)n1 16.1%
O=C(Cc1ccccc1)n1nc(-c2ccccc2)nc1NCc1ccco1 -2.71%
Cc1ccccc1-c1nnc(SCC(=O)NCc2ccc3c(c2)OCO3)n1C -3.86%
Oc1c(CN2CCN(c3ccc(F)cc3)CC2)cc(Cl)c2cccnc12 -0.01%
CCOC(=O)c1[nH]c2ccc(OC)cc2c1NC(=O)CCN1CCN(Cc2ccccc2)CC1 0.69%
Cn1c2ccccc2c2c(C(=O)N3CCN(c4ccc(F)cc4)CC3)cn(C3CCCC3)c(=O)c21 8.84%
C=C(C)Cn1c(SCC(=O)NCc2ccco2)nc2sc3c(c2c1=O)CCC3 7.04%
CCOc1cccc(-c2nn3c(-c4ccccn4)nnc3s2)c1 2.04%
COc1ccc(NC(=O)CSc2nnc(-c3cccs3)n2Cc2ccco2)cc1OC -0.83%
COc1ccc(CN(C(=O)CSc2nnc(-c3ccc(OC)c(OC)c3)o2)c2ccc(F)cc2)cc1 -6.76%
O=C(CN1C(=O)CC(c2ccccc2)=Nc2ccccc21)NC1CCCCC1 -6.54%
CC1(C)CCc2nc(SCc3ccccc3)c(C#N)cc2C1 -2.01%
COc1ccc(-c2nn3c(-c4ccccc4)nnc3s2)cc1OC 3.83%
CCOc1ccc(-c2nnc(-c3ccco3)o2)cc1 -0.96%
O=C(Nc1nncs1)c1cccc(S(=O)(=O)N2CCCCC2)c1 -7.35%
COc1cccc(NC(=O)Cc2ccc(C)cc2)c1 -3.07%
O=C(CSCc1c(F)cccc1Cl)NCC1CCCO1 (stereo unspecified) -1.37%
CCc1ccc(CNC(=O)CCc2nc(-c3cccs3)no2)cc1 0.94%
CC(=O)C1=C(C)NC(C)=C(C(C)=O)C1c1cn(-c2ccccc2)nc1-c1cccs1 -18.1%
O=C(CCC(=O)c1cccs1)NCc1ccccc1 3.23%
COc1ccc(N2CCN(C(=O)CSc3ncnc4c3cnn4-c3ccc(OC)cc3)CC2)cc1 -7.43%
Cc1nc2sc(C(c3ccco3)N3CCOCC3)c(O)n2n1 (stereo unspecified) -24%
O=C(NCc1ccco1)c1cc(-c2cccnc2)nc2ccc(Cl)cc12 10.8%
Cc1cnc(C(=O)OCC(=O)Nc2ccc(Cl)cc2Cl)cn1 -9.26%
Cc1cccc(C(=O)Nc2ccccc2N2CCN(c3ccc(F)cc3)CC2)c1 -12.2%
COc1ccc(S(=O)(=O)Nc2ccc(F)cc2)c(C)c1C 10.1%
Cc1cccc(NC(=O)CSc2nnc(-c3ccco3)o2)c1 -9.42%
Cc1nc(C)c(C(=O)Nc2cccc(C)c2C)o1 23.7%
NC1=NC(=O)C2(COC(c3ccccc3Cl)OC2)S1 (stereo unspecified) -0.98%
CCOC(=O)N1CCN(C(=O)CSc2ccc(Cl)cc2)CC1 -2.04%
COc1ccc(S(=O)(=O)NCc2ccc(C(=O)N(C)Cc3ccco3)cc2)cc1 2.78%
COC(=O)c1cc(OC)ccc1-c1ccc(OC)cc1 -2.99%
O=C(CSc1nnnn1-c1ccccc1)NCc1ccco1 33.1%
COC(=O)c1c(NC(=O)CSc2nncs2)sc2c1CCCCC2 -1.55%
COC(=O)c1[nH]c2cccc(C)c2c1NC(=O)CN1CCCc2ccccc21 33.1%
Cc1ccc(-c2noc(CSc3nnnn3-c3ccccc3)n2)cc1 -3.97%
CCCc1nc(NCc2ccc3c(c2)OCO3)c2nnn(Cc3ccccc3Cl)c2n1 0.25%
O=C(Nc1ccc2c(c1)OCCO2)C(c1ccc(F)cc1)N1CCCCC1 (stereo unspecified) 1.74%
CCc1nnc(NC(=O)CCC(=O)NCc2ccccc2OC)s1 -1.4%
CN(C)c1ccnc2sc3c(=O)n(-c4ccc(Cl)cc4)cnc3c12 42.5%
C=CCO/N=C(\C)c1c(O)c(C)c(-c2ccccc2)n(-c2ccccc2)c1=O 2.56%
